Reference: PubChem BioAssay (EPA / NIEHS)
Inconclusive results are not listed. Active and inactive are the calls of the source. How the source made its calls: active means hit-call score of the fitted dose curve at least 0.9, where 1 is the maximum; inconclusive means response in the unintended direction; inactive means score below 0.9.

The compounds below were run against human Fibroblast Growth Factor Receptor 1 (FGFR1), FGFR1 (gene 2260) (UniProt P11362) (assay: NVS_ENZ_hFGFR1: NovaScreen (NVS) Enzymatic Assay for human Fibroblast Growth Factor Receptor 1 (FGFR1) (AID 2283159);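 on AC50: hits lower the signal so potencies describe inhibitors of the kinase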).
How it was run: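 Cell-free recombinant kinase with fluorescent substrate, product separated by electrophoretic mobility shift; read 1 hour after dosing, loss of signal relative to DMSO. Initial screen in duplicate at 25 uM, actives followed in concentration series.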

human Fibroblast Growth Factor Receptor 1 (FGFR1), FGFR1 (gene 2260), sequence (P11362 whole entry, looked up): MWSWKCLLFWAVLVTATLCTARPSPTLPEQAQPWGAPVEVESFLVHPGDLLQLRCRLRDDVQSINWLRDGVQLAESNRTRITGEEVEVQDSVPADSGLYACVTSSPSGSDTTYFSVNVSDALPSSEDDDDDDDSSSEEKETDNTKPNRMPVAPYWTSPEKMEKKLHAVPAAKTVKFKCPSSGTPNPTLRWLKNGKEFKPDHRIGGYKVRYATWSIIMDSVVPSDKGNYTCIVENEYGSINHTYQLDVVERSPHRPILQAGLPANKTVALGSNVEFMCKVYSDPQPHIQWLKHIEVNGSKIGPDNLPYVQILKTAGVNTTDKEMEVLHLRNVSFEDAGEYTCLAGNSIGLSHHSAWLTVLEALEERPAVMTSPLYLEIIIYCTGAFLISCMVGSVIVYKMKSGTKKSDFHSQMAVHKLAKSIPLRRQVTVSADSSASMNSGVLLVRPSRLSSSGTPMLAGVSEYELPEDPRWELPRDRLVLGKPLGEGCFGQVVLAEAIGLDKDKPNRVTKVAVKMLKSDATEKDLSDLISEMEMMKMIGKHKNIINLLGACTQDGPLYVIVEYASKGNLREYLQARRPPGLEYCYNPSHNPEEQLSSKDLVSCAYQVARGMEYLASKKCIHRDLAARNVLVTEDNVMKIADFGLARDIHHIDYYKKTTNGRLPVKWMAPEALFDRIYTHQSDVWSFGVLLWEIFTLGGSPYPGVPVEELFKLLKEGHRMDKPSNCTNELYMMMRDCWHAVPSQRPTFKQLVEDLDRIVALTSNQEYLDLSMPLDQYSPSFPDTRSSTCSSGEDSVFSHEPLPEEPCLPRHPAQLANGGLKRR

| SMILES | outcome | AC50 |
| --- | --- | --- |
| ClC(Cl)(Cl)c1ccccc1 | inactive | – |
| ClC1=C(Cl)C2(Cl)C3C(Cl)C(Cl)CC3C1(Cl)C2(Cl)Cl (configuration not stated) | inactive | – |
| CSC(C)(C)C=NO | inactive | – |
| O=[N+]([O-])c1ccccc1 | inactive | – |
| CC1(C)CN=C(NN=C(/C=C/c2ccc(C(F)(F)F)cc2)/C=C/c2ccc(C(F)(F)F)cc2)NC1 | – | 13.6 µM (active) |
| CCNc1nc(Cl)nc(NC(C)(C)C)n1 | inactive | – |
| CCCCN(CCCC)N=O | inactive | – |
| O=P1(N(CCCl)CCCl)NCCCO1 (configuration not stated) | inactive | – |

What follows are compounds tested against Glycogen synthase kinase-3 beta (Homo sapiens) (UniProt P49841) (assay: NVS_ENZ_hGSK3b: NovaScreen (NVS) Enzymatic Assay for human Glycogen Synthase Kinase-3 beta (GSK3b) (AID 2283165)).
How it was run: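 Recombinant enzyme with specific fluorescent substrate, 1 h, product separated by electrophoretic mobility shift. Primary duplicate screen at 25 uM; actives (e.g. 30% inhibition) followed in singleton concentration-response to 50 uM. Signal loss fitted versus DMSO.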

Glycogen synthase kinase-3 beta (Homo sapiens), sequence (P49841 whole entry, looked up): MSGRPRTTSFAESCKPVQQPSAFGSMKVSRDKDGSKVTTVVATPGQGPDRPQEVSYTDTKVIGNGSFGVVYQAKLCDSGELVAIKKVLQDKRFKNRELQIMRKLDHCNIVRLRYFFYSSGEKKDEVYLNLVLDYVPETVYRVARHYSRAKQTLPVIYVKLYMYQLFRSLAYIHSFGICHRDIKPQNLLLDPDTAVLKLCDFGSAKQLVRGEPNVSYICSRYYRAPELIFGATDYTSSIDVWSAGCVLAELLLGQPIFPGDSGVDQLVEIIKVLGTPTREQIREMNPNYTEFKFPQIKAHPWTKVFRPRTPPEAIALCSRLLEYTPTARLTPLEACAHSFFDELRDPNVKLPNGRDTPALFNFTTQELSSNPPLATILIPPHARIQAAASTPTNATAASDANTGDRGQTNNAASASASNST

| SMILES | outcome |
| --- | --- |
| CCOS(=O)(=O)OCC | inactive |
| Nc1ccc2ccccc2c1 | inactive |
| OCC1CO1 (configuration not stated) | inactive |
| c1ccc(OP(Oc2ccccc2)Oc2ccccc2)cc1 | inactive |
| CCC(C)(C)c1ccc(O)cc1 | inactive |
| CCOC(=O)c1ccccc1C(=O)OCC | inactive |
| CC(C)(C)c1ccc(O)cc1 | inactive |
| CC(C)(C)OOC(C)(C)C | inactive |
| Cc1ccc(O)cc1C | inactive |
